HP1b chromo inh: HTS for Inhibitors of HP1-beta Chromodomain Interactions with Methylated Histone Tails | Chromobox protein homolog 1 (Homo sapiens), P83916 | AlphaScreen HP1-beta / biotin-H3K9me3 peptide binding | Potency, µM (titrated, usually from 114 µM), without a hit: at the top dose activity change, negative = inhibition, actives largely listed as inhibitors | 390,000 compounds, 0.56% hits | AID 540317, 2011; note: nearly all actives have a fitted effect of over 70% in size
Target sequence (P83916 whole entry, looked up): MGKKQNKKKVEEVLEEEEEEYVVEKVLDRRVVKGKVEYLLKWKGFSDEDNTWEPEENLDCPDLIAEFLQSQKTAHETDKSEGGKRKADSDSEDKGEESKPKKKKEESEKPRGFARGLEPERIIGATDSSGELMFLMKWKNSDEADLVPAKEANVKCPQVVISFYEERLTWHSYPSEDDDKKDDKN
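Compound inhibition of the preformed complex between 50 nM HP1-beta and 50 nM biotinylated H3K9me3 peptide was read by AlphaScreen. Buffer was PBS pH 7.4 with 0.01% Tween-20. Incubations ran 30 min at room temperature, with 10 ug/mL donor/acceptor beads.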
JMJD2A Tudor inh: qHTS Assay for Inhibitors of JMJD2A-Tudor Domain; 390,000 compounds, 4.4% hits; Lysine-specific demethylase 4A (Homo sapiens), O75164; Potency, µM (titrated, usually from 114 µM), without a hit: top-dose activity change, negative = inhibition, hits mostly inhibitors; AlphaScreen JMJD2A-Tudor / H3K4me3 peptide binding; note: % is set by controls: 0 for no effect and ±100 for the full control effect; nearly all actives have a fitted effect of over 50% in size
BAZ2B inh: qHTS Assay for Inhibitors of BAZ2B; 360,000 compounds, 4.4% hits; Potency, µM (top dose mostly 114 µM), for inactives: top-dose activity change, negative = inhibition, usual class: inhibitors; AlphaScreen BAZ2B-H3K14Ac peptide displacement; note: % is set by controls: 0 for no effect and ±100 for the full control effect; nearly all actives have a fitted effect of over 60% in size
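BAZ2B 50 nM plus b-H3(5-23)K14Ac 50 nM, PBS pH 7.4/0.01% Tween-20, 30 min RT; compound added (max 110 uM), 30 min RT; streptavidin donor/Ni-chelate acceptor beads 10 ug/mL final, 20 min dark; AlphaScreen read.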
Sfp PPTase inh: qHTS Assay for Inhibitors of Bacillus subtilis Sfp phosphopantetheinyl transferase (PPTase); Biochemical Sfp PPTase activity, qHTS; Potency, µM, for the others: largest response in the series, negative = inhibition, actives largely listed as inhibitors; 310,000 compounds, 3.5% hits; 4'-phosphopantetheinyl transferase ffp (Bacillus subtilis), Q9F4F7;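 note: the enzyme is Sfp with the accession as filed and its product quenches rhodamine fluorescence; 0% = enzyme reaction without inhibitor and -100% = no enzyme wells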
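Fluorescence-quenching assay: 15 nM Sfp-PPTase preincubated 15 min at room temperature with compound, then 5 uM rhodamine-CoA and 12.5 uM BHQ-2-labelled YbbR peptide added. Fluorescence (ex 525/em 598 nm) read at start and after 30 min; difference gives rate.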
G9a inh: qHTS Assay for Inhibitors of Histone Lysine Methyltransferase G9a | Histone-lysine N-methyltransferase EHMT2 (Homo sapiens), Q96KQ7 | G9a H3K9 monomethylation, AlphaScreen, 2 h | Potency, µM (titrated, usually from 102 µM), for the others: at the top dose activity, negative = inhibition, usual class: inhibitors | 350,000 compounds, 8.8% hits | AID 504332, 2011; note: % is set by controls: 0 for no effect and ±100 for the full control effect; nearly all actives have a fitted effect of over 75% in size
Target sequence (Q96KQ7 913-1193 limits assumed): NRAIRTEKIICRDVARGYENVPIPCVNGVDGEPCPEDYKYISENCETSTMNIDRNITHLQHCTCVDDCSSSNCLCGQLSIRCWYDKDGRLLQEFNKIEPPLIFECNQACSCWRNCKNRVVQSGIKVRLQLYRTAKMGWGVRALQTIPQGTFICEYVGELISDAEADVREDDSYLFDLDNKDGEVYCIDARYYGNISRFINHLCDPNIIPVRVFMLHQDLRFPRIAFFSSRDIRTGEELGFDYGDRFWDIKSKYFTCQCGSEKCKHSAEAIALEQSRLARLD
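AlphaScreen read-out: biotin-H3K9 peptide (500 nM) methylation by 20 nM enzyme with 20 uM SAM, 2 h at room temperature after 15 min compound preincubation; anti-monomethyl H3K9 antibody plus donor/acceptor beads, 10 min dark.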
L3MBTL1 block: qHTS Assay for the Inhibitors of L3MBTL1; Lethal(3)malignant brain tumor-like protein 1 (Homo sapiens), Q9Y468; Potency, µM (top dose mostly 57.1 µM), inactives show at the highest dose activity, negative = inhibition, actives largely listed as inhibitors; 230,000 compounds, 0.66% hits; AlphaScreen L3MBTL1–H3K9me1 peptide binding; AID 485360, 2010; note: % is set by controls: 0 for no effect and ±100 for the full control effect; nearly all actives have a fitted effect of over 60% in size
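Displacement of a biotinylated histone H3(1-15) peptide monomethylated at Lys9 (75 nM) from L3MBTL1 (50 nM) was measured by AlphaScreen after a 30 min room-temperature compound incubation; cefsulodin titration served as intraplate control.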
* = called active by the depositor; ? = inconclusive; . = no result shown; ! = not confirmed by another sample; [ ] = remark or other dose. Only some compounds are listed: those with a hit (about 12% of all), similar ones and a draw of the others. Calls come from the whole dose curve; as a rule, active = well fitted curve in the direction sought with a large enough effect; inconclusive = small, poorly fitted or top-dose-only effect, or another doubt; inactive = no such curve, though single readings can be large; an effect the other way counts as inactive or inconclusive. Potency is the fitted concentration of half-maximal effect.

SMILES	HP1b chromo inh	JMJD2A Tudor inh	BAZ2B inh	Sfp PPTase inh	G9a inh	L3MBTL1 block
O=C(CN1C(=O)c2ccccc2C1=O)NN1C(=O)c2ccccc2C1=O	7%	-13%	?	45µM*	?	-9%
COc1ccc(C(=O)N2CCc3cc(OC)c(OC)cc3C2COc2ccccc2OC)cc1 (configuration not stated)	19%	-35%	-38%	.	-35%[59 µM]	.
CCC(C)OC(=O)c1[nH]c2c(c1C)C(=O)CC(c1ccc(N(C)C)cc1)C2 (configuration not stated)	-6%	?	?	-5%	14µM*	-8%
CCOCCCn1c(SCC(=O)NCc2ccco2)nc2c(sc3ccccc32)c1=O	17%	2%	0%	22µM*	-26%	.
O=C(O)CC1S/C(=N/N=C/C=C/c2ccccc2)NC1=O (configuration not stated)	22%	79µM*	79µM*	-7%	7.9µM*	10%
O=C(O)c1nn(-c2cccc(Cl)c2)c(=O)cc1O	10%	?	?	-17%	.	-12%
CCN1CCN(C(=O)CS(=O)Cc2nc(-c3ccc(OC)cc3)oc2C)CC1 (configuration not stated)	.	-5%	-5%	-13%	71µM*	.
CCCC1(C(=O)OCC)NC(c2ccc(N(C)C)cc2)C2C(=O)N(c3ccccc3)C(=O)C21 (configuration not stated)	4%	?	-38%	12%	8.9µM*	-14%
COC(=O)[C@@]1(Cc2ccccc2)[C@H]2c3cc(C(=O)N4CCCC4)n(Cc4ccc(C(F)(F)F)nc4)c3C[C@H]2CN1C(=O)c1ccccc1	.	.	.	3%	.	.
CCCOc1cccc(C2C(C(=O)c3cc4ccccc4o3)=C(O)C(=O)N2c2cc(C)on2)c1 (configuration not stated)	-5%[57 µM]	?	?	5%	-2%[0.501 µM]	.
CC1(C)CCN2CCC(C)(C)c3c(O)ccc1c32	?	56µM*	45µM*	20µM*	10µM*	?
N#CCCN1CCN(S(=O)(=O)c2ccc(S(=O)(=O)NC3CCCC3)cc2)CC1	36%	-6%	7%	-6%	35µM*	-14%
Cc1nnc(C)n1/N=C/c1cc(Br)cc(Br)c1O	13%	-23%	50µM*	-10%	1.6µM*	.
O=C(/C=C/c1cccc(Cl)c1)NCCN1CCOCC1	4%	-13%	3%	8%	2%	3%
COc1ccc(-c2nc(C)c(CCNC(=O)c3cc(OC)c(OC)c(OC)c3)s2)cc1OC	10%[57 µM]	-16%	-12%	.	-5%[59 µM]	.
CC(C)C(=O)Nc1cccc(C(=O)Nc2nnc(C(F)(F)F)s2)c1	39%	1%	1%	.	-5%[59 µM]	.
Cc1ccc(-c2csc(NCCn3c(-c4ccncc4)nc4cc(C(F)(F)F)ccc43)n2)cc1	20%	-34%	.	.	.	-8%
O=C1/C(=C/c2ccco2)SC(=S)N1C1CCS(=O)(=O)C1 (configuration not stated)	-15%	?	50µM*	17%	45µM*	?
COc1ccccc1N1CCN(C(c2cc3cc(C)ccc3[nH]c2=O)c2nnnn2C2CCCC2)CC1 (configuration not stated)	20%	-16%	-38%	?	?	.
CC(C)CCNC(=O)C1CCN(S(=O)(=O)c2ccc3c(c2)CC(C)N3C(=O)C2CC2)CC1 (configuration not stated)	.	5%	-1%	14%	0%[59 µM]	.
O=C(CN1C(=O)c2cccc([N+](=O)[O-])c2C1=O)NCc1ccccc1	28%	6%	-4%	7%	7%	.
N#CC(C#N)=Cc1cc2ccccc2nc1N1CCCCC1	-26%	?	40µM*	7%	?	-15%
CN1C(=O)Cc2cc(S(=O)(=O)CCC(=O)Nc3ccccc3)ccc21	37%	4%	0%	.	1%[59 µM]	.
COc1cc(/C=N/NC(=O)C2COc3ccccc3O2)cc(OC)c1OC (configuration not stated)	35%	-4%	-3%	7%	-9%	-9%
COc1ccc(S(=O)(=O)N2CCN(c3ccccc3F)CC2)cc1-c1noc(C)n1	85%	-14%	56µM*	.	0.5µM*	.
SMILES	HP1b chromo inh	JMJD2A Tudor inh	BAZ2B inh	Sfp PPTase inh	G9a inh	L3MBTL1 block
O=C(NC(=S)Nc1ccccc1)c1csnn1	19%	-17%	15%	50µM*	15%[59 µM]	17%
COc1ccc(NC(=O)Cc2nnc(SCC(=O)Nc3nccs3)n2C)cc1	19%	?	-11%	8%	12%	.
Clc1ccccc1-c1csc(Nc2cccnc2)n1	29%	-19%	-4%	32µM*	.	33%
O=C(Nc1cccc(S(=O)(=O)NCc2ccco2)c1)c1cccc(Cl)c1	33%	-3%	.	.	.	-1%
COCCNc1nnc(SCC(=O)N(C)c2c(N)n(Cc3ccccc3)c(=O)[nH]c2=O)s1	24%	-10%	-1%	.	22µM*	11%
CCOc1ccc(-n2c(-c3ccc(Br)cc3)cc3c2CC(C)(C)CC3=O)cc1	?	13µM*	10µM*	.	?	.
CCOc1ccccc1C(=O)Nc1nc2c(s1)CC(C)CC2 (configuration not stated)	0%	-13%	3%	.	10µM*	.
COc1cccc(-n2c(CN3CCN(c4cccc(C)c4)C(C)C3)nc3ccc([N+](=O)[O-])cc3c2=O)c1 (configuration not stated)	-13%	?	-38%	-2%	9%[59 µM]	-3%
Nc1ccc(S(=O)(=O)NN=CC=Cc2ccccc2[N+](=O)[O-])cc1	13%	-28%	.	.	.	.
Cc1ccc(C2C=C(c3ccccc3)Nc3nc(NS(=O)(=O)c4ccc(C)cc4)nn32)cc1 (configuration not stated)	71%	-8%	0%	.	-9%[59 µM]	.
CCn1cc(C(=O)OCC(=O)c2cc(C)n(-c3ccccc3F)c2C)c(=O)c2ccc(C)nc21	?	40µM*	?	-11%	-21%[59 µM]	-12%
CC1=C(C(=O)Nc2ccccc2)C(c2ccc(Cl)cc2)n2c(s/c(=C/c3cccc(OCC(=O)O)c3)c2=O)=N1 (configuration not stated)	?	?	56µM*	50µM*	?	?
C/C(C/C(C)=C1/SC(=S)NC1=O)=C1\SC(=S)NC1=O	?	?	-16%	79µM*	28µM*	.
